The whole screen tested about 13,000 compounds, of which about 3,200 (25%) showed an effect of 50% or more. The list shows a part of the results.
System: P. falciparum stage V gametocytes
Design: BacTiter-Glo ATP luminescence viability of purified stage V gametocytes in 384-well plates, per cent inhibition versus DMSO
Settings: 48 h, 5 µM; inhibitor

Q: With `Cc1cnc(N2CCN(CCCN3CCCC3)CC2)nc1Oc1ccc(-n2ccnc2)cc1` [TCMDC-132207] as the compound, how does the “% Inhibition” value read?
A: Its value is 28.92%.

Q: How did the “% Inhibition” value turn out when `CCc1c(C)c(C#N)c2nc3ccccc3n2c1NCc1ccco1` [TCMDC-124079] was run?
A: Its value is 78.38%.

Q: How did the “% Inhibition” value turn out when `COc1ccccc1NC(=O)Nc1cccc(-c2ccc(-c3nc4ccc(C(F)(F)F)cc4[nH]3)cc2)c1` [TCMDC-133203] was run?
A: The value was -14.42%.

Q: For `O=C(/C=C/c1ccc(Cl)c(Cl)c1)NCCCCCN1CCCN(C(=O)Nc2cc(F)cc(F)c2)CC1` [TCMDC-135751], which “% Inhibition” value is on record?
A: The value was -53.24%.

Q: `COc1cccc(C(=O)Nc2nonc2-c2ccc(OC)c(OC)c2)c1` [TCMDC-125403] was tested. Which “% Inhibition” value did it give?
A: The value was 43.85%.

Q: With `CCOC(=O)c1ccc(NC(=O)Nc2ccc(Cn3ncc(N4CCCNCC4)c(Cl)c3=O)cc2)cc1` [TCMDC-133330] as the compound, how does the “% Inhibition” value read?
A: The value was -19%.

Q: Which “% Inhibition” value does the source give for `O=C(Nc1cccc(Oc2ccccc2)c1)N[C@H]1CCN(Cc2ccc(OCCCN3CCCCC3)cc2)C1` [TCMDC-141785] here?
A: Its value is 106.3%.

Q: How did the “% Inhibition” value turn out when `COc1ccccc1NC(=O)c1cc(C(=O)c2cc(Cl)ccc2O)cn(-c2ccccc2OC)c1=O` [TCMDC-124338] was run?
A: Its value is 29.65%.

Q: With `O=C(N[C@@H](CC1CCCCC1)C(=O)NCc1cccc2ccccc12)c1ccc(O)c(-c2ccc(Cl)c(Cl)c2)c1` [TCMDC-140879] as the compound, how does the “% Inhibition” value read?
A: Its value is 41.81%.

Q: How did the “% Inhibition” value turn out when `O=C(NCCN1CCCCC1)c1cc2cc(-c3ccccc3)ccc2n1S(=O)(=O)c1ccccc1` [TCMDC-139102] was run?
A: Its value is 37.88%.

Q: `O=C(Cn1c(=O)cnc2ccccc21)Nc1cccc(C(=O)Nc2cccc(C(F)(F)F)c2)c1` [TCMDC-125468] was tested. Which “% Inhibition” value did it give?
A: Its value is 18.7%.

Q: For `NCC1CCCN1Cc1cccc(-c2ccc(-c3nc4ccccc4[nH]3)s2)c1.O=C(O)C(F)(F)F` (stereo not drawn) [TCMDC-132987], which “% Inhibition” value is on record?
A: The value was 77.53%.

Q: How did the “% Inhibition” value turn out when `COc1cccc(CNC(=O)[C@@H]2CN(C(=O)c3ccccc3)CCN2)c1` [TCMDC-141267] was run?
A: Its value is -8.525%.

Q: For `CN(N=Cc1ccccc1)C(N)=NCCCC#Cc1cccc(CN2CCCC2)c1` [TCMDC-136886], which “% Inhibition” value is on record?
A: Its value is 99.7%.

Q: `COc1cc(C)cc(CN2CCC(Cc3ccccc3)CC2)c1O` [TCMDC-124540] was tested. Which “% Inhibition” value did it give?
A: Its value is -75.55%.

Q: `CN1CCCC(CN2CCN(Cc3ccc(-c4ccc(-c5nc6ccccc6[nH]5)cc4)cc3)CC2)C1.O=C(O)C(F)(F)F` (stereo not drawn) [TCMDC-133903] was tested. Which “% Inhibition” value did it give?
A: Its value is 95.28%.

Q: For `O=C(Cc1c[nH]cn1)Nc1cccc(-c2ccc(-c3nc4cc(C(F)(F)F)ccc4[nH]3)s2)c1` [TCMDC-136945], which “% Inhibition” value is on record?
A: The value was 84.53%.

Q: With `CN(C)c1ccc(-c2csc(C(=O)NC3CCN(Cc4ccc(C(C)(C)C)cc4)C3)c2)cc1` (stereo not drawn) [TCMDC-134476] as the compound, how does the “% Inhibition” value read?
A: Its value is 63.77%.

Q: Which “% Inhibition” value does the source give for `Cc1cc(C)c2nc(N3CCC(C(=O)NCCCN4CCC(N5CCCCC5)CC4)CC3)sc2c1` [TCMDC-124448] here?
A: The value was 62.4%.

Q: Which “% Inhibition” value does the source give for `CC(C)c1ccc(NC(=O)c2ccc(NCCCN(C)Cc3ccccc3)c([N+](=O)[O-])c2)cc1` [TCMDC-125687] here?
A: Its value is -12.67%.

Q: How did the “% Inhibition” value turn out when `COc1ccccc1COc1c(C)nc(N)nc1N` [TCMDC-131356] was run?
A: Its value is -14.22%.

Q: With `O=c1cc(NCCCNCc2scc3c(Cl)cc(C(F)(F)F)nc23)[nH]c2ccccc12` [TCMDC-141146] as the compound, how does the “% Inhibition” value read?
A: The value was 31.07%.

Q: How did the “% Inhibition” value turn out when `Cc1cccc2[nH]c(-c3ccc(-c4ccc(CNCc5ccc(CN)cc5)cc4)cc3)nc12` [TCMDC-132813] was run?
A: The value was 65.29%.

Q: Which “% Inhibition” value does the source give for `O=C(Nc1cccc(-c2ccc(-c3nc4ccc(C(F)(F)F)cc4[nH]3)cc2)c1)Nc1ccc(F)c(F)c1F` [TCMDC-133224] here?
A: Its value is -27.79%.

Q: `O=C(Cc1cc(F)cc(F)c1)NC1CCN(c2ccnc3cc(Cl)ccc23)C1` (stereo not drawn) [TCMDC-133667] was tested. Which “% Inhibition” value did it give?
A: Its value is 8.938%.

Q: For `CN(CCc1ccccc1)c1ncc(-c2cccc(CNCCC3CCCN3C)c2)cn1` (stereo not drawn) [TCMDC-133143], which “% Inhibition” value is on record?
A: Its value is 92.22%.

Q: `COc1ccc2nccc([C@@H](O)CN3CCC(NCCNc4ccccn4)CC3)c2c1` [TCMDC-140562] was tested. Which “% Inhibition” value did it give?
A: The value was 28.84%.

Q: With `COc1ccc(C(=O)COc2cccc(/C=C/C(=O)O)c2)cc1OC` [TCMDC-137318] as the compound, how does the “% Inhibition” value read?
A: The value was -6.983%.

Q: For `Cc1cc(C)n(Cc2ccc(C(=O)NCC3CCCCC3)cc2)n1` [TCMDC-141404], which “% Inhibition” value is on record?
A: The value was -4.003%.

Q: Which “% Inhibition” value does the source give for `CC(C)(C)c1ccc(CN2CCC(NC(=O)c3ccc(-c4cccc(Cl)c4)s3)CC2)cc1` [TCMDC-134352] here?
A: Its value is -48.88%.

Q: `COc1cccc(-c2nn(C)c3sc(C(=O)Nc4cccnc4)cc23)c1` [TCMDC-123584] was tested. Which “% Inhibition” value did it give?
A: Its value is -55.35%.

Q: Which “% Inhibition” value does the source give for `COc1cc(C(=O)Nc2nc3ccccc3[nH]2)ccc1OCC(=O)Nc1cccc(C(F)(F)F)c1` [TCMDC-125460] here?
A: The value was 11.63%.

Q: Which “% Inhibition” value does the source give for `CC(C)(C)c1ccc2nc(-c3ccc(C(=O)NCc4cccc(C(F)(F)F)c4)cc3)[nH]c2c1` [TCMDC-140454] here?
A: Its value is 18.91%.

Q: With `Cc1ccc(OCC2CCN(c3ncc(C(=O)NC4CC4)cc3Cl)CC2)cc1` [TCMDC-134055] as the compound, how does the “% Inhibition” value read?
A: The value was 11.28%.

Q: How did the “% Inhibition” value turn out when `Nc1ncc(-c2ccc(F)c(Cl)c2)c(N)n1` [TCMDC-137296] was run?
A: Its value is -16.29%.

Q: For `O=C(NC1CC1)c1ccc(Cn2c(SCc3cccc(Cl)c3)nc3ccccc3c2=O)cc1` [TCMDC-123576], which “% Inhibition” value is on record?
A: The value was 23.52%.
